The record followed here is article PMC5836133, “The intracellular immune receptor Rx1 regulates the DNA-binding activity of a Golden2-like transcription factor”.

The full ranking holds about 16,000 sequences; the median of “e-score” is about -0.044, and the highest 2% start at about 0.38. What follows is part of a selection rich in the highest values, with near analogues and random picks from the rest.

The assay has as its target T1, GST-NbGlk1(82-244) (Nicotiana benthamiana).
T1 chain: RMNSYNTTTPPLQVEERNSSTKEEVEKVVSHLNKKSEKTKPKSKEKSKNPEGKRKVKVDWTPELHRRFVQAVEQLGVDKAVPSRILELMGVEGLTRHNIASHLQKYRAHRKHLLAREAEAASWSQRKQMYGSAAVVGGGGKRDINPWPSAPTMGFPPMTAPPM
The assay is described as follows: protein-binding microarray; NbGlk1 is a Golden2-like transcription factor of Nicotiana benthamiana; high values mean tight binding. Particulars: protein: recombinant; tags: GST (pTH6838); dsDNA, one strand shown.
For the sequence CAATCTTC, the binding signal came to 0.294 ± 0.0422 E-score.

For ACTAATAT, the binding signal came to 0.2093 ± 0.00102 E-score. Consider AGGAAGAT, for which the binding signal worked out at 0.276 ± 0.00329 E-score. The same measure for ATATGCAA: 0.29 ± 0.0125 E-score; for AAGCAATC: 0.386 ± 0.0251 E-score. The value for ATCTTCCA was 0.319 ± 0.0516 E-score. The same measure for AAATTTCA: 0.229 ± 0.0474 E-score; for AGAATCGC: 0.377 ± 0.00979 E-score; for ATCGATTA: 0.207 ± 0.0952 E-score.

Regarding ATTTCGAA, the binding signal was found to be 0.316 ± 0.0613 E-score. The same measure for AAAATCAG: 0.381 ± 0.0189 E-score; for CAGATCCG: 0.266 ± 0.0152 E-score. With AGGATTAT, the binding signal stood at 0.31 ± 0.0692 E-score. The same measure for ATCGGTAA: 0.201 ± 0.0464 E-score. For ATTTTTAA, the binding signal came out at 0.221 ± 0.0275 E-score. The same measure for ATCCGCAT: 0.272 ± 0.0412 E-score. The same measure for AAATTGCG: 0.262 ± 0.0556 E-score; for AGCAATCG: 0.308 ± 0.0291 E-score; for AGATTTAT: 0.261 ± 0.0998 E-score. As for AATCATGA, the binding signal was found to be 0.254 ± 0.0429 E-score. Take AAGATATG: the binding signal is 0.352 ± 0.0302 E-score. The value for ATCTTAGA was 0.243 ± 0.155 E-score; that for ACTGAAAT was 0.278 ± 0.0182 E-score. The value for AAATCCAC was 0.43 ± 0.0323 E-score; that for ACTGAATA was 0.204 ± 0.00699 E-score. With CAAGATAC, the binding signal was determined as 0.263 ± 0.0221 E-score. The value for AAATCACC was 0.333 ± 0.00843 E-score. The same measure for ATCCGGAA: 0.332 ± 0.0273 E-score. For AGAAATCA, the binding signal was 0.3794 ± 0.00281 E-score. As to CAAATATC, the binding signal was determined as 0.375 ± 0.0172 E-score. On to AGCGATCC, for which the binding signal worked out at 0.274 ± 0.0142 E-score.

Take AACGGATA: the binding signal came out at 0.215 ± 0.0275 E-score. The value for AATCTTGA was 0.3773 ± 0.0026 E-score; that for AGATATTG was 0.375 ± 0.0495 E-score; that for ACAGAAAT was 0.248 ± 0.0234 E-score. Turning to ATATCGAG, the binding signal stood at 0.296 ± 0.0718 E-score.

In the case of AGGGAGAT, the binding signal came to 0.281 ± 0.00745 E-score.

ATCTCTAC: the binding signal was 0.297 ± 0.0234 E-score. For the sequence AATCCCCA, the binding signal came to 0.346 ± 0.00463 E-score. The same measure for CAATCTCG: 0.404 ± 0.00662 E-score; for ATATTGAA: 0.203 ± 0.00588 E-score; for ATCTGTTA: 0.295 ± 0.102 E-score. In the case of ATCGAAAT, the binding signal was found to be 0.387 ± 0.0408 E-score. The value for CAGATTAC was 0.47655 ± 0.000118 E-score. The value for AAGATCTT was 0.399 ± 0.0153 E-score; that for AATATTCC was 0.341 ± 0.0191 E-score. The same measure for AATCTCGA: 0.436 ± 0.00491 E-score; for AGATTGTG: 0.421 ± 0.0279 E-score; for ACGAAATA: 0.246 ± 0.0511 E-score.

Regarding ACGCGTAT, the binding signal turned out to be 0.211 ± 0.0436 E-score. The same measure for ATCTTCTC: 0.311 ± 0.013 E-score; for ATCCAGAA: 0.288 ± 0.0705 E-score; for AAAATCAA: 0.334 ± 0.0377 E-score. The value for AAATATGC was 0.234 ± 0.0807 E-score; that for ATATGAAA was 0.266 ± 0.036 E-score.

Regarding AGATCTGA, the binding signal came to 0.332 ± 0.0671 E-score.

AACGGATT: the binding signal came out at 0.392 ± 0.0181 E-score. The same measure for AATCTCCC: 0.387 ± 0.0218 E-score. In the case of AATCCCGC, the binding signal turned out to be 0.335 ± 0.0716 E-score. The value for AATCTTGT was 0.397 ± 0.0291 E-score; that for ATCGCATG was 0.29 ± 0.0714 E-score. The same measure for AGAATTTG: 0.293 ± 0.0716 E-score; for AATCACAG: 0.3111 ± 0.000659 E-score. In the case of AATCAAAA, the binding signal came out at 0.296 ± 0.0471 E-score. Regarding AGAGATCC, the binding signal was found to be 0.346 ± 0.0193 E-score.

For the sequence AAATCAGA, the binding signal came to 0.315 ± 0.029 E-score.

Regarding ATTCTGGA, the binding signal worked out at 0.248 ± 0.0551 E-score. In the case of CAATCTGA, the binding signal stood at 0.375 ± 0.0502 E-score. On to AAATTACA, for which the binding signal stood at 0.281 ± 0.0554 E-score. The same measure for ATACGCTA: 0.239 ± 0.0564 E-score; for ATATTTCA: 0.302 ± 0.00721 E-score. Turning to ATCTGATA, the binding signal came out at 0.345 ± 0.00479 E-score. The same measure for AGAATATA: 0.267 ± 0.0326 E-score; for AACCAGAT: 0.301 ± 0.00304 E-score; for AAATCGTG: 0.365 ± 0.0286 E-score.

For the sequence ATAGAAAT, the binding signal was 0.249 ± 0.0207 E-score. As for ACGCTGAT, the binding signal is 0.235 ± 0.108 E-score. The same measure for AAGGATTG: 0.247 ± 0.0253 E-score; for AATCCAGT: 0.398 ± 0.00993 E-score; for AGATTGTC: 0.3936 ± 0.00333 E-score. With ATCCTATA, the binding signal turned out to be 0.326 ± 0.0829 E-score. The value for CAATCAGG was 0.294 ± 0.0424 E-score; that for AGATTATA was 0.31 ± 0.0066 E-score. ATATCGTG: the binding signal was 0.348 ± 0.0162 E-score. The value for ATCTGTCG was 0.268 ± 0.0941 E-score; that for AATCTGCC was 0.34 ± 0.133 E-score. Consider AATCAAGG, for which the binding signal was 0.258 ± 0.0284 E-score. The value for AAATCATG was 0.332 ± 0.0128 E-score.

Consider CACAATCA, for which the binding signal is 0.27 ± 0.109 E-score. The same measure for AAGGATCT: 0.335 ± 0.00404 E-score. On to ATCTGTAA, for which the binding signal was found to be 0.331 ± 0.0244 E-score. The value for ATCTCTCA was 0.295 ± 0.0129 E-score; that for ATTGCGCA was 0.301 ± 0.0513 E-score; that for ATCTCCGG was 0.318 ± 0.0623 E-score. The value for ATTGCGGG was 0.26 ± 0.0952 E-score. Take AAATCTCA: the binding signal was found to be 0.444 ± 0.0165 E-score.

As to AGATTTAG, the binding signal is 0.276 ± 0.0684 E-score. Take AAAGTGAT: the binding signal amounted to 0.217 ± 0.169 E-score. For ATGGAAAT, the binding signal turned out to be 0.335 ± 0.0407 E-score. As to ATAATCCA, the binding signal turned out to be 0.354 ± 0.0347 E-score. The value for AGAATAAT was 0.206 ± 0.0577 E-score; that for AATCATCA was 0.212 ± 0.0286 E-score; that for AGTATCTG was 0.339 ± 0.041 E-score. The same measure for AATCCCCT: 0.2621 ± 0.00234 E-score. The same measure for ATGTGATA: 0.231 ± 0.0239 E-score; for ATATCAAC: 0.287 ± 0.0867 E-score. As for ATTACCCA, the binding signal was 0.234 ± 0.0351 E-score. The value for AATCGCGA was 0.376 ± 0.0188 E-score; that for ATTTTTTG was 0.315 ± 0.021 E-score; that for ATTACTTA was 0.22 ± 0.00767 E-score. The same measure for ATCCCCAA: 0.276 ± 0.0488 E-score. Take AAAGATAC: the binding signal came to 0.21 ± 0.0674 E-score.

Regarding ATACTCCA, the binding signal was 0.208 ± 0.0394 E-score. The same measure for ATTACGCA: 0.355 ± 0.0219 E-score; for AATAATAT: 0.259 ± 0.0722 E-score; for ATCTAACC: 0.266 ± 0.0179 E-score. With AGATTGTA, the binding signal amounted to 0.3324 ± 0.00276 E-score. Consider AAAGATTC, for which the binding signal was determined as 0.401 ± 0.00855 E-score. For the sequence ATCCGTTA, the binding signal is 0.315 ± 0.0322 E-score.

With ATCTATAG, the binding signal is 0.288 ± 0.0139 E-score. For AAGAATCA, the binding signal was 0.3254 ± 0.00141 E-score.

As to ATATTGCC, the binding signal was determined as 0.249 ± 0.0822 E-score.

Take AAATCGTA: the binding signal was determined as 0.373 ± 0.0227 E-score.

Take AGAGATAT: the binding signal worked out at 0.391 ± 0.0365 E-score. On to ATCCATTG, for which the binding signal was determined as 0.253 ± 0.0582 E-score.

For the sequence ATAGCGAT, the binding signal is 0.247 ± 0.0104 E-score.

As to AATCTCGC, the binding signal is 0.411 ± 0.0281 E-score.

Take AATCACGC: the binding signal is 0.256 E-score. The value for AGGAGGAT was 0.244 ± 0.0559 E-score; that for ATTTCTCA was 0.248 ± 0.108 E-score; that for ATGATCGC was 0.232 ± 0.0162 E-score. The value for ATCTCGTA was 0.376 ± 0.0288 E-score.

For the sequence AATCCACC, the binding signal was determined as 0.382 ± 0.0151 E-score. In the case of ATCCCCGG, the binding signal was 0.256 ± 0.0142 E-score. The value for ACAATCTC was 0.373 ± 0.047 E-score; that for AATATCGA was 0.326 ± 0.0506 E-score; that for ATATCTTG was 0.436 ± 0.0173 E-score. The same measure for ATCCTGCA: 0.261 ± 0.126 E-score; for ATCACATA: 0.212 ± 0.0312 E-score. The same measure for AAATCTAC: 0.441 ± 0.0198 E-score.

Consider ATCTGGGG, for which the binding signal was 0.27 ± 0.147 E-score.

For ATCCGCAG, the binding signal was found to be 0.223 ± 0.00544 E-score.

Consider AATCTTAC, for which the binding signal was determined as 0.375 ± 0.0424 E-score.

ACAAAAAT: the binding signal turned out to be 0.238 ± 0.045 E-score. CAATCGCA: the binding signal was found to be 0.23 ± 0.0233 E-score. The same measure for AAAATCTA: 0.4582 ± 0.0038 E-score; for AGTATTTG: 0.208 ± 0.054 E-score; for AATATTAC: 0.235 ± 0.084 E-score. The same measure for AAAGATTG: 0.335 ± 0.0169 E-score. The value for AAATCCCT was 0.354 ± 0.00608 E-score; that for AAAAATCG was 0.389 ± 0.0127 E-score. On to AGAATTCG, for which the binding signal is 0.221 ± 0.0588 E-score. For the sequence AAAATACG, the binding signal came out at 0.286 ± 0.0671 E-score. With AAATCGAG, the binding signal came to 0.288 ± 0.0697 E-score.

Consider ATCTGGTG, for which the binding signal came to 0.3327 ± 0.000333 E-score. Consider ATCTCATC, for which the binding signal is 0.312 ± 0.051 E-score. The value for AAGATTCT was 0.4522 ± 0.000701 E-score; that for AGAATTTA was 0.222 ± 0.00311 E-score. The same measure for AATGCGAT: 0.246 ± 0.145 E-score; for CAAGATTA: 0.314 ± 0.00322 E-score.

For the sequence ATATTGCG, the binding signal worked out at 0.328 ± 0.0285 E-score. Consider CAATCGGA, for which the binding signal was 0.227 ± 0.013 E-score. The same measure for AAGATCAT: 0.214 ± 0.0212 E-score; for ACAAATCA: 0.262 ± 0.0406 E-score; for ACCAAAAT: 0.245 ± 0.0514 E-score. In the case of AAATCACT, the binding signal is 0.26 ± 0.0391 E-score.

As to ATTATTTC, the binding signal is 0.219 ± 0.0605 E-score. The value for ATTCTCCC was 0.255 ± 0.0215 E-score; that for AGGAGATC was 0.382 ± 0.00924 E-score; that for ATATTATA was 0.279 ± 0.00302 E-score. Regarding ATTTCACC, the binding signal came to 0.214 ± 0.151 E-score. The same measure for ATTCTTAA: 0.276 ± 0.0327 E-score.
